The structures appear in SMILES notation. Out of some 300,000 compounds screened, about 37,000 (12%) were called active. The sample holds actives, similar compounds and a random draw of the others, so the mix is not that of the screen. A number with no mark means an inactive call. Rule as the data show it: active = max response mostly above about 13% (no sharp cut-off); inactive = mostly below about 14%.

The assay can be described thus: Cycloheximide Counterscreen for Small Molecule Inhibitors of Shiga Toxin. Also: read at 38.3 µM for the half of the compounds with a filed dose; 0% is about no effect. To be noted: cell reporter, cycloheximide protein synthesis inhibition counterscreen; active compounds read high.
`CCCCN1C(=O)C(C)=C(C)C1OCCc1ccc(OC)c(OC)c1` (stereo not given): the max response is -1.75%.

As for `CCOC(=O)/C(N=Nc1cc(C(=O)O)cc(C(=O)O)c1)=C(\O)CCl`, the max response was -1.38%.

As for `COc1cc(OC)cc(C(=O)OCC(=O)Nc2ccc(F)cc2F)c1`, the max response is 1.53%.

For the molecule `COc1ccc(/C=N/NC(=O)C(C)N(c2ccc(OC)cc2)S(C)(=O)=O)cc1` (stereo not given), the max response was -4.86%.

Consider `N#CCSc1nc2ccc(N3CCOCC3)cc2c(=O)n1CCc1ccccc1`, for which the max response is 10.2%.

For the molecule `CS(=O)(=O)N1CCCC(C(=O)Nc2ccccc2C(F)(F)F)C1` (stereo not given), the max response was 0.965%.

For `COc1ccc(NC(=O)c2ccc(C#CC(C)(C)O)cc2)cc1`, the max response is 29.4% (active).

`O=C(NCc1cc(F)cc(C(F)(F)F)c1)C1CCC(=O)N(C2CCCC2)C1` (stereo not given): the max response was 25.3%.

With `O=C(Nc1ccc2ccccc2c1)Nc1ccc2snnc2c1`, the max response is 14.6%.

As for `COc1ccccc1C(=O)COC(=O)CNS(=O)(=O)c1ccc(NC(C)=O)cc1`, the max response is 3.07%.

As for `Cc1ccc(C)c(CSc2nc(-c3ccco3)nc3c2c(=O)n(C)c(=O)n3C)c1`, the max response was -2.42%.

With `O=C(N/C(=C\c1ccc(F)cc1)C(=O)N1CCCCCC1)c1ccccc1`, the max response was -2.25%.

As to `CCOC(=O)/C(C#N)=C/c1cn(CCC(=O)O)nc1-c1ccc(Br)cc1`, the max response is -0.95%.

For `CC(=O)Nc1ccc(N2C(=O)CC(Sc3nccc(C)n3)C2=O)cc1` (stereo not given), the max response was -0.348%.

As to `COc1ccc(S(=O)(=O)N2CCC(C(=O)N3CCCC3)CC2)cc1C`, the max response is -13.9%.

For `CCS(=O)(=O)C1=NSC2=NC(=O)/C(=C\c3ccc(OS(=O)(=O)c4ccccc4)cc3)C(=N)N21`, the max response was 23.1% (active).

With `CCc1n[nH]c(=S)n1/N=C/c1c[nH]c2ccc(Br)cc12`, the max response is -1.29%.

`O=C(NC1CCCC1)C(=O)c1c[nH]c2ccccc12`: the max response is 49.1% (active).

For `O=C(CN1CCCCCC1)Nc1ccc(S(=O)(=O)N2CCCCC2)cc1`, the max response was -2.88%.

Regarding `COc1nnc(-c2ccc(C)c(S(=O)(=O)N(C)C)c2)c2ccccc12`, the max response was 0.699%.

On to `COc1ccc(Oc2coc3cc(OC(=O)c4cncc(Br)c4)ccc3c2=O)cc1`, for which the max response is 5.74%.

With `CC(C)CC(=O)NC(=S)Nc1cc(C(=O)O)ccc1Cl`, the max response was -4.75%.

In the case of `CN(Cc1nc2ccccc2s1)C(=O)c1ccc(F)cc1`, the max response was 14.2%.

On to `O=C(NCc1cccc(CNC(=O)Nc2cccc(O)c2)c1)Nc1cccc(O)c1`, for which the max response was -1.08%.

For the molecule `CSc1ccc(C#N)cc1NC(=O)c1cccc(Cl)c1`, the max response is -1.93%.

`Nc1nc(SCC(=O)N2CCN(S(=O)(=O)c3ccc(Cl)cc3)CC2)n[nH]1`: the max response was 6.07%.

As to `O=C(C1CCN(S(=O)(=O)c2cccs2)CC1)N1CCCCCC1`, the max response was 10%.

Take `Cc1c(OC(C)C(=O)N[C@@H](Cc2ccccc2)C(=O)O)ccc2c3c(c(=O)oc12)CCCC3` (stereo not given in full): the max response was -2.81%.

Turning to `O=C(NCc1ccco1)C(c1ccncc1)N(C(=O)Cn1nnc2ccccc21)c1ccccc1` (stereo not given), the max response is -1.7%.

On to `COc1ccc(S(=O)(=O)N2CCC(C(=O)NCCC(=O)NCc3cccc(OC)c3)CC2)cc1`, for which the max response was -2.91%.

In the case of `O=C(Cc1cccs1)N(CC1CCCO1)C1(C(=O)NC2CCCCC2)CCCCC1` (stereo not given), the max response was -1.59%.

With `O=C(Cc1ccccc1)Nc1c(C(=O)N2CCCCCC2)cnn1-c1ccccc1`, the max response was -1.98%.

Consider `O=C(CCl)NNc1nc(-c2ccccc2)c2cc(Cl)ccc2n1`, for which the max response was -5.34%.

As for `O=C(c1ccc(F)cc1)C1CCN(Cc2cn[nH]c2-c2ccccc2)CC1`, the max response is -1.57%.

In the case of `Cc1ccccc1C(=O)Nc1ccc(N2CCCCCC2)cc1`, the max response is 19% (active).

For `CCc1cccc(NC(=O)CCNS(=O)(=O)c2cccc3nonc23)c1`, the max response is -2.33%.

For the molecule `C(=N\n1cnnc1)/c1cccnc1`, the max response is 0.339%.

Consider `Cc1ccc(C2CC2C(=O)NN)cc1` (stereo not given), for which the max response was 4.7%.

With `CC(=O)N1CCCc2cc(S(=O)(=O)N3CCCC(C(=O)NCc4ccc(Cl)cc4)C3)ccc21` (stereo not given), the max response is -1.26%.

On to `Cc1nc2ccc(S(=O)(=O)NC(C(=O)N3CCCCCC3)C(C)C)cc2s1` (stereo not given), for which the max response is -2.97%.

As for `CC(C)(C)NC(=O)NC(=O)COC(=O)Cc1c(F)cccc1Cl`, the max response is 6.65%.

Consider `O=C1Nc2cc(Cl)c(Cl)cc2N(O)N1c1ccccc1Cl`, for which the max response is 4.44%.

As for `COc1ccc(NC(=O)c2c(SC)nsc2SC)cc1`, the max response is -1.45%.

`CCOC(CNC(=O)C(=O)NCC(c1ccco1)N1CCN(c2ccc(OC)cc2)CC1)OCC` (stereo not given): the max response is -5.43%.

With `C=CCNC(=S)NNC(=O)COc1c(Cl)cc(Cl)cc1Cl`, the max response is -3.49%.

Regarding `O=C1c2cccc3cccc(c23)C(=O)N1c1cccc(O)c1`, the max response was -2.33%.

With `COc1ccc(-c2cc(C(F)(F)F)nc(SCC(=O)Nc3ccc4c(c3)OCO4)n2)cc1OC`, the max response is 0.778%.

Take `CCc1ccc(C2C(C#N)=C(N)N(N3CCOCC3)C3=C2C(=O)CC(C)(C)C3)s1` (stereo not given): the max response was -4.64%.

Take `CC1(C)CC(=O)CC2(C1)NCC(c1ccccc1Cl)c1c2[nH]c2ccccc12` (stereo not given): the max response was 2.51%.

For `Cc1ccc(NC(=O)C(C)c2cccc(C(=O)c3ccccc3)c2)cc1` (stereo not given), the max response is 26.6% (active).

With `CC(CCc1ccccc1)NC(=O)c1cnc(Cl)c(Cl)c1` (stereo not given), the max response was -1.25%.

As to `COc1cc(NC(=S)NCCSc2ccc(C)cc2)cc(OC)c1`, the max response is 2.45%.

As for `CCOc1ccc(S(=O)(=O)N2CCCC(C(=O)N3CCC(C(N)=O)CC3)C2)cc1Cl` (stereo not given), the max response was 23.5% (active).

As to `Cc1cc(=O)[nH]c(SCc2cccc(F)c2)n1`, the max response was 0.752%.

In the case of `Cc1ccc(-c2nc3ccccc3[nH]c2=O)cc1`, the max response is 24.9% (active).

Consider `CC(CN1CCC(n2nccc2NC(=O)C2CCCC2)CC1)c1ccccc1` (stereo not given), for which the max response was -1.46%.

Consider `O=C(CNCc1ccc(Cl)cc1)Nc1cccc(C(=O)O)c1`, for which the max response was -7.34%.

Turning to `CSc1nccc(NC(=O)c2ccc(C(C)(C)C)cc2)n1`, the max response was 38.6% (active).

With `CC[C@H](C)[C@H](NC(=O)[C@H](Cc1cnc[nH]1)NC(=O)[C@@H](N)CCC(=O)O)C(=O)N1CCC[C@H]1C(=O)N[C@@H](C)C(=O)O`, the max response was -2.98%.

As to `O=C(NC1C2CC3CC(C2)CC1C3)c1ccc(N2CCNCC2)c([N+](=O)[O-])c1` (stereo not given), the max response is -2.96%.

Regarding `CCOc1ccc(CN2CCN(CCCc3ccccc3)C(CCO)C2)cc1` (stereo not given), the max response was -3%.

As for `COc1ccc(-c2c3c(=O)n(C)c(=O)n(C)c3cn2-c2cccc(OC)c2)cc1`, the max response is 0.846%.

Take `O=C(N/N=C/c1ccc2c(c1)OCO2)C(=O)N1CCCC1`: the max response was 46.6% (active).

Take `COc1ccc(NC(=O)c2sccc2SCC#N)cc1`: the max response is 40% (active).

Turning to `CCOc1ccccc1NC(=O)Cc1cccs1`, the max response was -3.39%.

`COC(=O)c1cc(NC(=O)c2cccnc2)ccc1N1CCOCC1`: the max response was -2.96%.

For `S=c1[nH]nc(-c2ccco2)n1/N=C/c1ccc(Br)s1`, the max response was 1.13%.

For the molecule `CN(C)c1ccc(-c2nnc(-c3cccnc3)o2)cc1`, the max response was 56.2% (active).

Regarding `COc1ccc(CNC(=O)c2nnn(CC(=O)Nc3cc(C)cc(C)c3)c2N)cc1`, the max response is -2.25%.

As to `O=C(NCCCN1CCOCC1)c1ccccc1NS(=O)(=O)c1ccc(F)cc1`, the max response was 16.7% (active).

Consider `CCOC(=O)c1cccc(NS(=O)(=O)c2c(C(=O)N3CCCCCC3)c(C)n(C)c2C)c1`, for which the max response was 1.94%.

Turning to `C/C(=C\C(=O)c1ccccc1)Nc1cccc(O)c1`, the max response is 29.3% (active).

Consider `O=S(=O)(NC1CCCCC1N1CCN(c2ccccc2F)CC1)c1ccccc1` (stereo not given), for which the max response was 7.38%.

As for `CCN(Cc1ccccc1)C(=O)CN1C(=S)NC(C)(C)CC1C` (stereo not given), the max response was -3.52%.

For the molecule `O=c1o[nH]c(-c2ccccc2)c1N=Nc1c(F)cccc1Cl`, the max response was 6.23%.

Consider `COCCCN1C(=O)c2ccc(C(=O)OCC(=O)NCc3ccccc3OC)cc2C1=O`, for which the max response was -6.08%.

In the case of `COc1ccc2oc(=O)c(C(=O)N3CCCC3)cc2c1`, the max response was -2.74%.

On to `CC(C)(C)[Si](OCC[C@@H]1C[C@@]1(C)[C@@H](NP(=O)(c1ccccc1)c1ccccc1)c1ccccc1)(c1ccccc1)c1ccccc1`, for which the max response is -2.22%.

As for `CN(C)c1ccc(C(CC(=O)O)C(=O)O)cc1` (stereo not given), the max response is 38.6% (active).

For the molecule `COc1ccc(NC(=O)c2cccc3c2C(=O)N(CC2CCCO2)C3)cc1OC` (stereo not given), the max response is 1.17%.

With `CSCCNCc1cn(-c2ccc(F)cc2F)nc1-c1ccccc1C`, the max response was -0.8%.

In the case of `CC(=O)c1cc(CN2CCC(n3nccc3NC(=O)c3ccccc3Cl)CC2)cs1`, the max response was -1.43%.

In the case of `COc1cccc(C2CC(c3ccccc3)=NN2S(=O)(=O)c2ccccc2)c1OC` (stereo not given), the max response was 0.319%.

On to `CCCCNc1ccc(C(=O)Nc2cccc(C)n2)cc1[N+](=O)[O-]`, for which the max response is 12.7% (active).

`Cc1cc(C(=O)OCC(=O)Nc2nnc(C(C)C)s2)c2ccccc2n1`: the max response is -2.56%.

Turning to `COc1ccc2c(c1)cc1n2CCN=C1NN`, the max response was 64.4% (active).

As to `CC(C)(C)Nc1nc(-c2ccccn2)nc2ccccc12`, the max response was -2.46%.

With `COc1ccc(C(=O)C2CN(C)CC2C(=O)c2ccc(OC)cc2)cc1` (stereo not given), the max response was 19% (active).

For the molecule `CCOC(=O)c1csc(CCNC(=O)c2oc3c(Cl)cc(C)cc3c2C)n1`, the max response is 29.8% (active).

Take `Cc1ccc(CN(Cc2cccnc2)C(=S)Nc2cccc(Cl)c2C)cc1`: the max response is 9.59%.

For the molecule `Cc1cc(C)nc(S/C=C/C(=O)c2ccccc2)n1`, the max response is 109% (active).

Turning to `Nc1nc(SCC(=O)Nc2cc(C(F)(F)F)ccc2Cl)[nH]c(=O)c1NC(=O)c1ccco1`, the max response was -2.16%.

As for `Cc1ccc(N(C(=O)c2ccc(S(=O)(=O)N(C)C)cc2)C2C=CS(=O)(=O)C2)cc1` (stereo not given), the max response is -2.02%.

Take `CCc1ccc(CN(C)Cc2nc(Cc3ccccc3)no2)nc1`: the max response is 0.562%.

For `CCN(CCCNC(=O)c1ccc2c(c1)NC(=O)CN2C)c1cccc(C)c1`, the max response was -2.58%.

These data come from PubChem BioAssay AID2314 (National Center for Advancing Translational Sciences (NCATS), 2010).
